Assay [1] has as its target bovine Estrogen Receptor (ER), ESR1 (gene 407238) (UniProt P49884). As to the kind of experiment: NVS_NR_bER: NovaScreen (NVS) Nuclear Receptor Binding Assay for bovine Estrogen Receptor (ER) (AID 2283345).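 Further: actives lower the bound radioligand count which means they displace the ER ligand.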 An outline of the steps:
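Cell-free radioligand binding with receptor from bovine uterine membranes, read by scintillation counting 18 h after dosing. Loss of specific binding was scored against DMSO; primary screen at 25 uM in duplicate, actives then run as concentration series.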

In assay [2] the target is Estrogen receptor (Homo sapiens) (UniProt P03372). As to the kind of experiment: NVS_NR_hER: NovaScreen (NVS) Nuclear Receptor Binding Assay for human Estrogen Receptor (ER) (AID 2283348). An outline of the steps: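 Radioligand competitive displacement binding to estrogen receptor from MCF7 extract, cell-free; 18 h after dosing, scintillation read-out. Primary screen in duplicate at 25 uM; actives followed up in concentration series; loss of signal vs DMSO.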
Chain of Estrogen receptor (Homo sapiens) (P03372 whole entry, looked up, the tested form may be a part): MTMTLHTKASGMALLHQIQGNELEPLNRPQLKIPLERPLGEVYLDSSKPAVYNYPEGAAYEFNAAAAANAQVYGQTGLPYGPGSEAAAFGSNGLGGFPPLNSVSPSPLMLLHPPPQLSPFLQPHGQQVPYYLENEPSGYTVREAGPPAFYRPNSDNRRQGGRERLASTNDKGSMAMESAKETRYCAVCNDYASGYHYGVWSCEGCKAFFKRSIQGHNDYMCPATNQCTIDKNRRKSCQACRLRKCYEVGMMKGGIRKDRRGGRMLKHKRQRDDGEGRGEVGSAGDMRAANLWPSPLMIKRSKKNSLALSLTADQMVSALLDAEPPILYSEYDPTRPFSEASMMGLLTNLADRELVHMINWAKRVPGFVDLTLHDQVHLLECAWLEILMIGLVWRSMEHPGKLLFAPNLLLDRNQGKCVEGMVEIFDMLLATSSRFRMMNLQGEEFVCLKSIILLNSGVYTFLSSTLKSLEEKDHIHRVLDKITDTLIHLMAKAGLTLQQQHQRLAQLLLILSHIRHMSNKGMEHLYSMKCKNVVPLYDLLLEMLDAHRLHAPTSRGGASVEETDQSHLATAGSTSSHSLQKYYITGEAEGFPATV

The target in assay [3] is rat Peripheral-type Benzodiazepine Receptor (PBR), Tspo (gene 24230) (UniProt P16257). As to the kind of experiment: NVS_MP_rPBR: NovaScreen (NVS) Membrane Protein Assay for rat Peripheral-type Benzodiazepine Receptor (PBR) (AID 2283335). In outline: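 Rat kidney membranes; radioligand binding with displacement, filter-based scintillation counting, 1 h incubation. Primary screen in duplicate at 25 uM, actives followed in concentration series; loss of binding vs DMSO.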
Chain of rat Peripheral-type Benzodiazepine Receptor (PBR), Tspo (gene 24230) (P16257 whole entry, looked up): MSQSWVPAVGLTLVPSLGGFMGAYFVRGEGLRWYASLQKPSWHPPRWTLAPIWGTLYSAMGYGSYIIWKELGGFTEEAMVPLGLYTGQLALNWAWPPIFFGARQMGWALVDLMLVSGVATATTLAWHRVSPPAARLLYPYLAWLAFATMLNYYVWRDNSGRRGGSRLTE

Assay [4] is described as follows: NVS_IC_rCaBTZCHL: NovaScreen (NVS) Ion Channel Assay for Calcium Channel, Type L, Benzothiazepine Site (CaBTZCHL) (AID 2283337). An outline of the steps: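 Scintillation counting of filter-bound radioligand gave the read-out, with reduced binding versus DMSO scored as activity. Membranes came from rat cortex and were read 1.5 h after compound addition. Chemicals were screened first in duplicate at 25 uM.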

Assay [5] deals with Estrogen receptor (Homo sapiens) (UniProt P03372). As to the kind of experiment: OT_ER_ERaERa_1440: Odyssey Thera (OT) 24-hour HEK293T Protein-Complementation Assay for Estrogen Receptor-alpha/-alpha Homodimer (AID 2283349).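 Further: hits raise fluorescence above DMSO for agonists and antagonists alike.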 In outline: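 HEK293T cells stably expressing the human ER alpha ligand-binding domain (aa 310-547) as a homodimer PCA were dosed for 24 hours. Fluorescence intensity was read by laser scanning cytometry, and gain of signal was fitted relative to DMSO vehicle.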

Assay [6] has the same target. The experiment in a line: OT_ER_ERaERa_0480: Odyssey Thera (OT) 8-hour HEK293T Protein-Complementation Assay for Estrogen Receptor-alpha/-alpha Homodimer (AID 2283351).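 Further: rise in fluorescence from reassembled reporter fragments on ERα LBD homodimer in nucleus or whole cell.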 An outline of the steps: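 HEK293T, stable ERα LBD (aa 310-547) PCA homodimer; 8 h compound exposure; fluorescence intensity, laser scanning cytometer; positive fitting direction, DMSO baseline.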
Another assay has as its system NCBI gene 100848466. The experiment in a line: NVS_NR_bPR: NovaScreen (NVS) Nuclear Receptor Binding Assay for bovine Progextron Receptor (PR) (AID 2283343).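 Further: actives lower bound radioligand signal below DMSO meaning displacement of the label.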 An outline of the steps:
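Bovine uterine membrane preparation; radioligand displacement read by scintillation counting 18 h after dosing. Primary screen single concentration, 25 uM, in duplicate; actives followed up in concentration series. Signal loss versus DMSO baseline.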

Assay [7] concerns the target Retinoic acid receptor alpha (Homo sapiens) (UniProt P10276). The experiment in a line: NVS_NR_hRAR_Antagonist: NovaScreen (NVS) Nuclear Receptor Binding Assay for human Retinoic Acid Alpha Receptor Antagonism (RAR) (AID 2283358). In outline: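 Cell-free TR-FRET binding assay with extracted human RARalpha in antagonist mode, read 2 h after dosing. Loss of signal was fitted relative to DMSO; the primary screen used 25 uM in duplicate, with concentration series on follow-up.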

For assay [8], the target named is human Peroxisome Proliferator-activated Receptor alpha (PPARa), PPARA (gene 5465) (UniProt Q07869). As to the kind of experiment: NVS_NR_hPPARa: NovaScreen (NVS) Nuclear Receptor Binding Assay for human Peroxisome Proliferator-activated Receptor alpha (PPARa) (AID 2283359).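 Further: activity means loss of TR-FRET signal versus DMSO baseline.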 In outline:
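Cell-free TR-FRET binding assay with extracted PPARα protein, read 1 h after dosing. Primary screen in duplicate at 25 uM, with actives retested in concentration series. Loss of signal versus DMSO.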

Assay [9] addresses rat Glutamate, MK-801 Agonist Site (GluNMDA_MK801), Grin1 (gene 24408) (UniProt P35439). As to the kind of experiment: NVS_LGIC_rGluNMDA_MK801_Agonist: NovaScreen (NVS) Ligand-Gated Ion Channel Assay for rat Glutamate, MK-801 Agonist Site (GluNMDA_MK801) (AID 2283340). An outline of the steps: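 Radioligand binding at MK-801 site in rat forebrain membranes, 1.5 h incubation, filter-based scintillation counting. Initially 25 uM in duplicate; actives then run in concentration-response up to 50 uM, fitted for gain of signal versus DMSO.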

The test system of assay [10] is guinea pig Histamine Receptor (H2), gene 100729734. As to the kind of experiment: NVS_GPCR_gH2: NovaScreen (NVS) G Protein-Coupled Receptor Assay for guinea pig Histamine Receptor (H2) (AID 2283342). An outline of the steps:
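Radioligand displacement on guinea pig striatal membranes, 1 h after dosing, filter-based scintillation counting; loss of signal versus DMSO. Single-point screen at 25 uM in duplicate, then concentration-response up to 50 uM.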

Assay [11] has as its target Androgen Receptor/SRC-1 Co-activator, AR (gene 367) (UniProt P10275). The experiment in a line: OT_AR_ARSRC1_0960: Odyssey Thera (OT) 16-hour HEK293T Protein-Complementation Assay for Androgen Receptor/SRC-1 Co-activator (AID 2283353).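 Further: actives raise the signal above DMSO so potency reflects increased AR and SRC-1 complex.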 An outline of the steps: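 Split-Venus PCA, AR/SRC-1 fusions, stable HEK293T; 16 h compound exposure; imaged at 488 and 635 nm; N/C ratio (488 nm channel), min 400 cells/image; positive-direction fit, DMSO baseline.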

Assay [12] shares this target. The experiment in a line: OT_AR_ARSRC1_0480: Odyssey Thera (OT) 8-hour HEK293T Protein-Complementation Assay for Androgen Receptor/SRC-1 Co-activator (AID 2283354).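 Further: hits raise the complementation signal above DMSO so AC50 marks enhancers.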 An outline of the steps:
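HEK293T cells stably expressing AR and SRC-1 fused to Venus YFP fragments, imaged 8 h after dosing. Complementation fluorescence scored as nuclear/cytoplasmic ratio at 488 nm in at least 400 cells per image; gain fitted versus DMSO.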

Values joined by “and” are separate entries in the source; they are usually repeats but may differ in a detail not shown here. Equal entries are not always repeated. Inconclusive results are not listed. Active and inactive are the calls of the source. How the source made its calls: active means hit-call score of the fitted dose curve at least 0.9, where 1 is the maximum; inconclusive means response in the unintended direction; inactive means score below 0.9.

Chain of bovine Estrogen Receptor (ER), ESR1 (gene 407238) (P49884 whole entry, looked up): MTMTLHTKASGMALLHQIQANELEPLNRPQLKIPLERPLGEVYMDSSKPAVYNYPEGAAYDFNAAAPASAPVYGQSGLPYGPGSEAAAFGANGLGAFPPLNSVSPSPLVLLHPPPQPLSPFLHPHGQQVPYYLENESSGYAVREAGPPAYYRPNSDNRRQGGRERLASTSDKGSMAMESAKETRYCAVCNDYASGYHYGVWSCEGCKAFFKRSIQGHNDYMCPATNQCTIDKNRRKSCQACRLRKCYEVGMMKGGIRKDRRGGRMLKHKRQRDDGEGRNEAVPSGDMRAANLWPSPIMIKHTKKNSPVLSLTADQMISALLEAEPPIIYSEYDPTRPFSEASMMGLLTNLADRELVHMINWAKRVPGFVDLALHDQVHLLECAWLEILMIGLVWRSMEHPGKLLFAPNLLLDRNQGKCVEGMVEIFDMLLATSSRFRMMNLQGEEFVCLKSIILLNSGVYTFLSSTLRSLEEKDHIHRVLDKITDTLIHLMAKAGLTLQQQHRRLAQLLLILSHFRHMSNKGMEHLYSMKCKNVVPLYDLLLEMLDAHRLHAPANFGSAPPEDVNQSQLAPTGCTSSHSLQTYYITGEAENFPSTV
Chain of human Peroxisome Proliferator-activated Receptor alpha (PPARa), PPARA (gene 5465) (Q07869 whole entry, looked up): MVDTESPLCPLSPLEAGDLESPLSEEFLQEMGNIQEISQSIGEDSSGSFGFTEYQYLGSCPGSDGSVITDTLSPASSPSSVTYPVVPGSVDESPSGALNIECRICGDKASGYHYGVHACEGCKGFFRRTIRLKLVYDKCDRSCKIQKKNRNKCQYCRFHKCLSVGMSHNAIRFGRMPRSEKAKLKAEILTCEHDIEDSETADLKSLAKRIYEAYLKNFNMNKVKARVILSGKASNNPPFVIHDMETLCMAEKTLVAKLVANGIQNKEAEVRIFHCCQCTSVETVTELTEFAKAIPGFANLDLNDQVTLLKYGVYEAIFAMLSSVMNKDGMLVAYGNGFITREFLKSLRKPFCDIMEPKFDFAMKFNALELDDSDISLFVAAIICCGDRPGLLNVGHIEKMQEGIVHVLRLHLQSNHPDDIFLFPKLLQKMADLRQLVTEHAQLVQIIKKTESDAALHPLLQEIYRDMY
Chain of Androgen Receptor/SRC-1 Co-activator, AR (gene 367) (P10275 whole entry, looked up, the tested form may be a part): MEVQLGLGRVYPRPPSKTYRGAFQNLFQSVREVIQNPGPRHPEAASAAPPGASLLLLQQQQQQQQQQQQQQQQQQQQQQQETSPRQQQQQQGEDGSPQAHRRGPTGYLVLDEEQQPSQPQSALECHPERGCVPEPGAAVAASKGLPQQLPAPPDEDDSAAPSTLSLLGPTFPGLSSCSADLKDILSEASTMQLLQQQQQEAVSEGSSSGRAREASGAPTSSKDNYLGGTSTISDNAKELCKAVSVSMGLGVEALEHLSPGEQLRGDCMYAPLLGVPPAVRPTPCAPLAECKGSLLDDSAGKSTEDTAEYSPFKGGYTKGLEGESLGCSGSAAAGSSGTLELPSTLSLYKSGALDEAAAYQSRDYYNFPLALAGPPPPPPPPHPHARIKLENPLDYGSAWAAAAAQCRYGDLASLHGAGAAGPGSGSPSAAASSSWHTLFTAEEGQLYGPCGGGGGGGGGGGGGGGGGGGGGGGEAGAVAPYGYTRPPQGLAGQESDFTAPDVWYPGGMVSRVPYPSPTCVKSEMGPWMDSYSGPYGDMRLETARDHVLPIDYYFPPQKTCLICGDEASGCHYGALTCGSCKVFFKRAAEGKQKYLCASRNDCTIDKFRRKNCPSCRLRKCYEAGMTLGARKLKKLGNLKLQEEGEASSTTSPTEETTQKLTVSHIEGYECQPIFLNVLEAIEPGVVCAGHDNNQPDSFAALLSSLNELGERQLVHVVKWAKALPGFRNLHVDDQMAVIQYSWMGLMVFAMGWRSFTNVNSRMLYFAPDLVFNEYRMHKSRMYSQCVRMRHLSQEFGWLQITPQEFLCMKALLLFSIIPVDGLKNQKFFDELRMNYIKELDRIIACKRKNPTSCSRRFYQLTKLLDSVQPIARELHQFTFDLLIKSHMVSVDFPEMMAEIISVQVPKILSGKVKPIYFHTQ
Chain of Retinoic acid receptor alpha (Homo sapiens) (P10276 whole entry, looked up): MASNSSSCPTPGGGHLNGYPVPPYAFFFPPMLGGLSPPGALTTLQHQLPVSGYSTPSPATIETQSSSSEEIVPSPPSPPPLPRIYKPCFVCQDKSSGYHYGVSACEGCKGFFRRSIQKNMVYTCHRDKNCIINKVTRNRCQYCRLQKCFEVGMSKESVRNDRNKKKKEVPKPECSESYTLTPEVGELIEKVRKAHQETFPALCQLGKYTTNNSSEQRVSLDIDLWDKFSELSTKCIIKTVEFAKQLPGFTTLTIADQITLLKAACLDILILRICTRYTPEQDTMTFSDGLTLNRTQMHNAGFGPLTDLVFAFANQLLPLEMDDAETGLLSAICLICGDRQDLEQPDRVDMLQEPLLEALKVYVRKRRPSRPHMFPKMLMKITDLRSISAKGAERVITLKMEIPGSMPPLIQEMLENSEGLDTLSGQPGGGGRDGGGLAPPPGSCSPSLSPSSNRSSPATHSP

For the compound `Oc1c(Cl)cc(Cl)cc1Sc1cc(Cl)cc(Cl)c1O`, the compound was classed as inactive in assay [1] and in assay [2].
Regarding `C=C(c1ccc(C(=O)O)cc1)c1cc2c(cc1C)C(C)(C)CCC2(C)C`, the compound was classed as inactive in assay [1].
Usually AC50 stands for the concentration at which the activity in the assay is half-maximal. For the compound `CCCCCCCCCCCCCCCCCC[N+](C)(C)Cc1ccccc1`, in [3], the half-maximal activity concentration (AC50) is 12.5 µM (active). Besides, the result in assay [4] was inactive.
For the compound `Oc1ccc(Cc2ccccc2O)cc1`, the outcome in assay [1] and in [2] was inactive.
As for `O=C(Nc1cccc([N+](=O)[O-])c1)c1cc2ccccc2cc1O`, the compound was classed as inactive in assay [1] and in [2].
Regarding `CCOC(=O)c1nc(C(Cl)(Cl)Cl)n(-c2ccc(Cl)cc2Cl)n1`, the compound was called inactive in assay [1] and in [2].
For `CCCCCCOC(=O)c1ccc(O)cc1`, the AC50 was 13 µM (active) in assay [1] and 5.86 µM (active) in assay [2].
On to `C=CC(=O)OCC(CO)(COCC(COC(=O)C=C)(COC(=O)C=C)COC(=O)C=C)COC(=O)C=C`, for which the compound was called inactive in assay [1] and in assay [2].
Turning to `COC1=CC(=O)C[C@@H](C)[C@]12Oc1c(Cl)c(OC)cc(OC)c1C2=O`, the outcome in assay [1] was inactive.
`c1ccc(CNc2ncnc3c2ncn3C2CCCCO2)cc1` (configuration not stated): the compound was called inactive in assay [1] and in assay [2].
With `C/C=C/C(=O)C1=C(C)CCCC1(C)C`, the AC50 in [3] was 16.8 µM (active).
For the compound `C=CC(C)(CCC=C(C)C)OC(C)=O` (configuration not stated), the result in [4], in assay [5] and in assay [6] was inactive. The values for the AC50 in assay [1] and in assay [2] were 17.1 µM (active) and 6.92 µM (active), respectively.
Consider `CN(C)c1ccc(C(=C2C=CC(=[N+](C)C)C=C2)c2ccccc2)cc1`, for which the AC50 in [3] is 8.3 µM (active).
For `C[C@]12CC[C@@H]3c4ccc(O)cc4CC[C@H]3[C@@H]1CC[C@@H]2OC(=O)CCC1CCCC1`, the results for the concentration at half-maximal activity (AC50) in assay [1] and in assay [2] were 0.0684 µM (active) and 0.00446 µM (active), respectively.
Take `CC(C)c1c(C(=O)Nc2ccccc2)c(-c2ccccc2)c(-c2ccc(F)cc2)n1CC[C@@H](O)C[C@@H](O)CC(=O)O`: in assay [3], the AC50 was 0.729 µM (active).
For `CCCCCCCCCCCC[N+](C)(C)CCCCCCCCCCCC`, the outcome in [1] was inactive. Moreover, in assay [2], the concentration at half-maximal activity (AC50) was 46.8 µM (active).
For `COc1ccccc1NC(=O)c1cc2ccccc2cc1O`, the outcome in assay [1] was inactive.
Consider `CCCCCCCCCCCCOS(=O)(=O)O`, for which the half-maximal activity concentration (AC50) in the assay on NCBI gene 100848466 was 25.5 µM (active).
On to `CCCCCCCCCCCC`, for which the AC50 is 5.18 µM (active) in assay [3], 3.51 µM (active) in [7] and 7.45 µM (active) in assay [8].
`CC1=CC(=O)c2ccccc2C1=O`: the compound was called inactive in assay [1] and in assay [2].
As to `O=C1Cc2ccccc2N1c1c(Cl)cccc1Cl`, the call in assay [1] and in assay [2] was inactive.
As for `CCCCCCCC(OC)OC`, in assay [3], the compound was classed as inactive.
Turning to `N=C(N)c1ccc(OCCCCCOc2ccc(C(=N)N)cc2)cc1`, the AC50 in assay [4] was 2.33 µM (active); in [9] it was 35.8 µM (active); in [10], 6.98 µM (active). For the same compound, the result in [1], in assay [2], in [5] and in [6] was inactive.
Consider `O=C(c1cc(O)c(O)c(O)c1)c1ccc(O)c(O)c1O`, for which the compound was called inactive in assay [1] and in assay [2].
Regarding `NC(=NCCCCCCN=C(N)/N=C(\N)Nc1ccc(Cl)cc1)/N=C(\N)Nc1ccc(Cl)cc1`, the concentration at half-maximal activity (AC50) in assay [4] was 8.58 µM (active); in assay [2], 9.07 µM (active) and 13.5 µM (active) and 19.2 µM (active); in assay [11], 9.58 µM (active); in assay [8], 0.178 µM (active). The outcome in assay [1], in assay [5], in [6] and in [12] was inactive.

Values taken from PubChem BioAssay (EPA / NIEHS).
